{"source": "the supplement of paper PMC6555819"}
{"tested_on": "FXR:RXRa (NR concentration 270 nM, RXRa partner concentration 90 nM)", "assay": "PBM binding z-score (relative to random genomic background probes); higher = stronger binding; sequences stand for … in GC…GCGATTGACAGCGTAGAATGAAGG", "how_it_was_run": "(§1)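 Regression normalization was applied to scanned fluorescence from custom Agilent 4×180K protein-binding microarrays. Before scanning, arrays were incubated 1 h with ligand-free nuclear receptor dimers, and binding was detected with antibodies against each partner (one per run). Binding z-scores use the random background probes as reference.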"}
{"sequence": "GCTGACGGGTCAAAGGTTATAGCATGAATAGAAT", "PBM binding z-score": 7.43}
{"sequence": "ATCGAAAGGTTGACGAGGTGAGTATACACCGTTT", "PBM binding z-score": 1.11}
{"sequence": "CCTAATGGGCCATTCAGAGGTCATTGATCATATG", "PBM binding z-score": 2.75}
{"sequence": "CAAACTAGCTCAAGGTCAAAGTCGGTTTGTGCCA", "PBM binding z-score": 4.51}
{"sequence": "TAGCCTAGATCAGATCGGGCCAGTATACGCTATA", "PBM binding z-score": -0.847}
{"sequence": "CCTAGCAGGTCAGGGTCACTCAAGCATTTCGCTT", "PBM binding z-score": 4.58}
{"sequence": "TAGCCTAGGTCATGCGAGCCAGTATAGTGTCGGC", "PBM binding z-score": 4.25}
{"sequence": "CCTACTGGGCCCAAAAGGTCATTGATGCCGATAA", "PBM binding z-score": 4.23}
{"sequence": "TCTAGTTGGTCAAAGGTCACACATTCGAAATGCG", "PBM binding z-score": 6.04}
{"sequence": "AGAATGAGGTTAAGAACAGGGAAACAGAATACAT", "PBM binding z-score": 2.13}
{"sequence": "GATACAGGGTCAAGGCAAGAGTACGCGTATTGAT", "PBM binding z-score": 6.93}
{"sequence": "CCTTACGGGTCAAGCTTATAGCACGGGTGGTACG", "PBM binding z-score": 5.81}
{"sequence": "CTACCAAGGTGAACAAGGTCCTTGATTACTATTC", "PBM binding z-score": 0.682}
{"sequence": "TCTCGGAGGACACGAAAGGTCAGAGCTCGACATC", "PBM binding z-score": 3.13}
{"sequence": "TCTATTAGTTGATTACGGCAACCGAAACAGCGGA", "PBM binding z-score": 0.899}
{"sequence": "ATCGAAAGGTCGGAGGTGAGTATACCCACCCGAA", "PBM binding z-score": 2.56}
{"sequence": "TGAATGAGGTTAAAGTTCAGGGAACGTGGCGTCG", "PBM binding z-score": 5.71}
{"sequence": "CCTTACGGGTCACTCCAGTTTATAGCATCGGAGT", "PBM binding z-score": 5.02}
{"sequence": "ACTAGTAGTTGACTTAGGGCAACCGATACGACGC", "PBM binding z-score": -0.211}
{"sequence": "ACAGACAGGGGAGTGAAGGTAACTCAGCTGGACG", "PBM binding z-score": 0.0883}
{"sequence": "TAGCCTATGTCATGCGGGCCAGTATAGTGTCGGC", "PBM binding z-score": -0.542}
{"sequence": "CCTACTGGGCCAAAGGTCATTGTTTCCAATGCTC", "PBM binding z-score": 4.79}
{"sequence": "CCGACTGGGGCAAGGTTACCTTAACGCACAGCCA", "PBM binding z-score": 0.184}
{"sequence": "CATACAGGGTCAGATAGGCCAGAGTAGGGACGGC", "PBM binding z-score": 4.34}
{"sequence": "CCAGACAGGTGAGAAGGGAACTCAGCCTCGATTA", "PBM binding z-score": -0.0941}
{"sequence": "CTCGAAAGGTCGTGCTCAGTTGAGTATACCAAAC", "PBM binding z-score": 4.37}
{"sequence": "GGAACGAGGGCATTCGAGTTGATAGAATGGCGAT", "PBM binding z-score": 1.44}
{"sequence": "ATCGAAAGGTCGACGAGGTGTGTATACACCGTTT", "PBM binding z-score": 3.98}
{"sequence": "TCTAGTAGGTTACCAATGGGGCATTCAGCTTTCT", "PBM binding z-score": 0.412}
{"sequence": "GCTAGCAGGGCATTTGGGTCACTCAATGACGGGC", "PBM binding z-score": 0.398}
{"sequence": "ACAGACAAGTGAGTGAAGGTAACTCAGCTGGACG", "PBM binding z-score": -0.054}
{"sequence": "TCGTATAGGTAAAAGGTGAAAGTCGGTGTGGTAA", "PBM binding z-score": 1.99}
{"sequence": "GCTCGGAGGACAAGGTCAGAGCTTTGTCCGTAGA", "PBM binding z-score": 1.71}
{"sequence": "CCGAGTAGGTTATGGCGCATTCAGGCAACGGTGA", "PBM binding z-score": -0.0642}
{"sequence": "CCTACTGGGCCATTCAGACGTCATTGATCATATG", "PBM binding z-score": -0.301}
{"sequence": "AGAATGAGGTTACCAAAAATCAGGGAAACGCTTG", "PBM binding z-score": 1.63}
{"sequence": "CCTCGGAGGACAGAAGTTCAGAGCTGTCCGCTTT", "PBM binding z-score": -0.0968}
{"sequence": "GCTTGTAGATCAAGGTTAAGATAGACTAAGCTAA", "PBM binding z-score": 0.296}
{"sequence": "CAAACTAGGTCAAGAGGTCAAAGTACGCTTCCCG", "PBM binding z-score": 7.11}
{"sequence": "ATCGAAATGTCGACGAGGTGAGTATACACCGTTT", "PBM binding z-score": -0.0573}
{"tested_on": "LXRa:RXRa (NR concentration 270 nM, RXRa partner concentration 90 nM)", "assay": "PBM binding z-score (relative to random genomic background probes); higher = stronger binding; sequences stand for … in GC…GCGATTGACAGCGTAGAATGAAGG", "how_it_was_run": "as §1"}
{"sequence": "GCTGACGGGTCAAAGGTTATAGCATGAATAGAAT", "PBM binding z-score": 5.45}
{"sequence": "ATCGAAAGGTTGACGAGGTGAGTATACACCGTTT", "PBM binding z-score": 0.773}
{"sequence": "CCTAATGGGCCATTCAGAGGTCATTGATCATATG", "PBM binding z-score": 4.67}
{"sequence": "CAAACTAGCTCAAGGTCAAAGTCGGTTTGTGCCA", "PBM binding z-score": 5.18}
{"sequence": "TAGCCTAGATCAGATCGGGCCAGTATACGCTATA", "PBM binding z-score": -1.11}
{"sequence": "CCTAGCAGGTCAGGGTCACTCAAGCATTTCGCTT", "PBM binding z-score": 3.54}
{"sequence": "TAGCCTAGGTCATGCGAGCCAGTATAGTGTCGGC", "PBM binding z-score": 2.95}
{"sequence": "CCTACTGGGCCCAAAAGGTCATTGATGCCGATAA", "PBM binding z-score": 4.84}
{"sequence": "TCTAGTTGGTCAAAGGTCACACATTCGAAATGCG", "PBM binding z-score": 5.54}
{"sequence": "AGAATGAGGTTAAGAACAGGGAAACAGAATACAT", "PBM binding z-score": 1.7}
{"sequence": "GATACAGGGTCAAGGCAAGAGTACGCGTATTGAT", "PBM binding z-score": 4.47}
{"sequence": "CCTTACGGGTCAAGCTTATAGCACGGGTGGTACG", "PBM binding z-score": 3.52}
{"sequence": "CTACCAAGGTGAACAAGGTCCTTGATTACTATTC", "PBM binding z-score": 0.376}
{"sequence": "TCTCGGAGGACACGAAAGGTCAGAGCTCGACATC", "PBM binding z-score": 3.71}
{"sequence": "TCTATTAGTTGATTACGGCAACCGAAACAGCGGA", "PBM binding z-score": 0.638}
{"sequence": "ATCGAAAGGTCGGAGGTGAGTATACCCACCCGAA", "PBM binding z-score": 2.13}
{"sequence": "TGAATGAGGTTAAAGTTCAGGGAACGTGGCGTCG", "PBM binding z-score": 4.98}
{"sequence": "CCTTACGGGTCACTCCAGTTTATAGCATCGGAGT", "PBM binding z-score": 6.61}
{"sequence": "ACTAGTAGTTGACTTAGGGCAACCGATACGACGC", "PBM binding z-score": -0.0231}
{"sequence": "ACAGACAGGGGAGTGAAGGTAACTCAGCTGGACG", "PBM binding z-score": 0.0557}
{"sequence": "TAGCCTATGTCATGCGGGCCAGTATAGTGTCGGC", "PBM binding z-score": -0.522}
{"sequence": "CCTACTGGGCCAAAGGTCATTGTTTCCAATGCTC", "PBM binding z-score": 5.08}
{"sequence": "CCGACTGGGGCAAGGTTACCTTAACGCACAGCCA", "PBM binding z-score": 0.54}
{"sequence": "CATACAGGGTCAGATAGGCCAGAGTAGGGACGGC", "PBM binding z-score": 3.14}
{"sequence": "CCAGACAGGTGAGAAGGGAACTCAGCCTCGATTA", "PBM binding z-score": -0.0473}
{"sequence": "CTCGAAAGGTCGTGCTCAGTTGAGTATACCAAAC", "PBM binding z-score": 3.75}
{"sequence": "GGAACGAGGGCATTCGAGTTGATAGAATGGCGAT", "PBM binding z-score": 1.37}
{"sequence": "ATCGAAAGGTCGACGAGGTGTGTATACACCGTTT", "PBM binding z-score": 3.28}
{"sequence": "TCTAGTAGGTTACCAATGGGGCATTCAGCTTTCT", "PBM binding z-score": 1.74}
{"sequence": "GCTAGCAGGGCATTTGGGTCACTCAATGACGGGC", "PBM binding z-score": 0.383}
{"sequence": "ACAGACAAGTGAGTGAAGGTAACTCAGCTGGACG", "PBM binding z-score": -0.258}
{"sequence": "TCGTATAGGTAAAAGGTGAAAGTCGGTGTGGTAA", "PBM binding z-score": 2.05}
{"sequence": "GCTCGGAGGACAAGGTCAGAGCTTTGTCCGTAGA", "PBM binding z-score": 2.02}
{"sequence": "CCGAGTAGGTTATGGCGCATTCAGGCAACGGTGA", "PBM binding z-score": 0.163}
{"sequence": "CCTACTGGGCCATTCAGACGTCATTGATCATATG", "PBM binding z-score": -0.532}
{"sequence": "AGAATGAGGTTACCAAAAATCAGGGAAACGCTTG", "PBM binding z-score": 2.73}
{"sequence": "CCTCGGAGGACAGAAGTTCAGAGCTGTCCGCTTT", "PBM binding z-score": 0.116}
{"sequence": "GCTTGTAGATCAAGGTTAAGATAGACTAAGCTAA", "PBM binding z-score": 1.56}
{"sequence": "CAAACTAGGTCAAGAGGTCAAAGTACGCTTCCCG", "PBM binding z-score": 6.18}
{"sequence": "ATCGAAATGTCGACGAGGTGAGTATACACCGTTT", "PBM binding z-score": -0.263}
